# High-throughput results deposited in PubChem BioAssay by National Center for Advancing Translational Sciences (NCATS).
# Most compounds without a hit are left out; they make up all but 18% or so of the library.
# KAT2A inh – qHTS Assay for Inhibitors of GCN5L2. Histone acetyltransferase KAT2A (Homo sapiens), Q92830. GCN5L2 HAT assay, ThioGlo1 CoA-SH fluorescence. Potency, µM (titrated, usually from 58.9 µM), for inactives: top-dose activity change, negative = inhibition, usual class: inhibitors. 0.21% of 390,000 active
#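 Preincubate 20nM GCN5L2 with compound 15 min, RT → add 50uM ThioGlo1 + 75uM H3(1-25) + 70uM acetyl-CoA → read fluorescence 0 and 20 min. Primary qHTS; fluorescent artifacts likely.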
# PLK1 PBD inh – qHTS for Inhibitors of PLK1-PDB (polo-like kinase 1 - polo-box domain): Primary Screen | 2.8% of 360,000 active | Serine/threonine-protein kinase PLK1 (Homo sapiens), P53350 | Plk1 PBD binding of FITC phosphopeptide, fluorescence polarization | Potency, µM, without a hit: max response, negative = inhibition, usual class: inhibitors; note: series mostly up to about 57 µM; nearly all actives have a fitted effect of over 65% in size
# TDP1 cell CPT – qHTS for Inhibitors of human tyrosyl-DNA phosphodiesterase 1 (TDP1): qHTS in cells in presence of CPT; AID 686979, 2013; Potency, µM (top dose mostly 46.2 µM), without a hit: top-dose activity change, negative = growth inhibition, actives largely listed as inhibitors; 12% of 420,000 active; chicken DT40 Tdp1-/-;hTDP1 cells + 20 nM CPT, ATP luminescence, 48 h; note: nearly all actives have a fitted effect of over 55% in size
#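 Chicken DT40 Tdp1-/- cells complemented with human TDP1, 400 cells/well, exposed to compounds plus 20 nM camptothecin for at least 48 h at 37 C; viability read as ATP content by CellTiter-Glo luminescence.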
# VDR inh – Inhibitors of the vitamin D receptor (VDR): qHTS | Potency, µM, for the others: max response, negative = inhibition, actives largely listed as inhibitors | Vitamin D3 receptor (Homo sapiens), P11473 | VDR-SRC2-3 peptide fluorescence polarization, 2 h | 0.93% of 400,000 active
#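 Compounds are added to VDR with labelled SRC2-3 coactivator peptide and held 2 h at room temperature. Inhibition of the VDR–peptide interaction is then read as a change in fluorescence polarization.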
# TDP1 block – qHTS Assay for Inhibitors of Tyrosyl-DNA Phosphodiesterase (TDP1); recombinant TDP1, AlphaScreen DNA substrate cleavage; Potency, µM (doses to about 130 µM), for inactives: at the top dose activity change, negative = inhibition, most hits filed as inhibitors; Tyrosyl-DNA phosphodiesterase 1 (Homo sapiens), Q9NUW8; 0.28% of 350,000 active; note: nearly all actives have a fitted effect of over 40% in size
# Target sequence (Q9NUW8 whole entry, looked up): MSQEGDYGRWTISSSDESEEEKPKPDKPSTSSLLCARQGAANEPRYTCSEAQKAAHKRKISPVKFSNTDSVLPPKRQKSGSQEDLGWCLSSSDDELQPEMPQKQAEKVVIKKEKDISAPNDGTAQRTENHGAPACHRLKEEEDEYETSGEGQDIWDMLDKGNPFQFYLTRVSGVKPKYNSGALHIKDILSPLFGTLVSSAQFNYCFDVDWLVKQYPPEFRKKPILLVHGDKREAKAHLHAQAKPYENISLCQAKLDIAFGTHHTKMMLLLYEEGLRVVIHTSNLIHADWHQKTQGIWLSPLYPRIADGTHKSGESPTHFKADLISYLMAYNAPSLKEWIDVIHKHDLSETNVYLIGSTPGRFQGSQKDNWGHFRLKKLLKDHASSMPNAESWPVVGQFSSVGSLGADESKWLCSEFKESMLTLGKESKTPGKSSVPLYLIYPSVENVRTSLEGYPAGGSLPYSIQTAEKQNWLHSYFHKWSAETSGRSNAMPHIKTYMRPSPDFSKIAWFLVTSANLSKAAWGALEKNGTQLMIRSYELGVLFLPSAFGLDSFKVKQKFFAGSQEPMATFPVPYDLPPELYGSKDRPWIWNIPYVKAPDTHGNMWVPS
#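 Enzyme-compound mixtures sat 15 min at room temperature, followed by a 5 min reaction with 15 nM final substrate and 10 min with AlphaScreen beads. Recombinant human Tdp1 was used at 1 nM final.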
# DT40 TDP1 no CPT – qHTS for Inhibitors of human tyrosyl-DNA phosphodiesterase 1 (TDP1): qHTS in cells in absence of CPT; 15% of 420,000 active; AID 686978, 2013; Potency, µM (doses to about 46.2 µM), inactives show top-dose activity change, negative = growth inhibition, hits mostly inhibitors; DT40 Tdp1-/- hTDP1 cells, no CPT, ATP luminescence, 48 h; note: nearly all actives have a fitted effect of over 55% in size
#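 Cells were dispensed at 400 per well, compounds added by pin tool, plates incubated ≥48 hr at 37 °C, then CellTiter-Glo added for 30 min at room temperature before luminescence reading. Line: DT40 Tdp1-/- complemented with hTDP1; camptothecin omitted.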
# An asterisk follows results filed as active; ? = inconclusive; nt = not tested or not shown; [ ] = dose if it differs, or a comment. Calls come from the whole dose curve; as a rule, active = well fitted curve in the direction sought with a large enough effect; inconclusive = small, poorly fitted or top-dose-only effect, or another doubt; inactive = no such curve, though single readings can be large; an effect the other way counts as inactive or inconclusive. % is set by controls: 0 for no effect and ±100 for the full control effect; potency is the fitted concentration of half-maximal effect.
SMILES,KAT2A inh,PLK1 PBD inh,TDP1 cell CPT,VDR inh,TDP1 block,DT40 TDP1 no CPT
O=C1NC(=O)C2(CCCC2)N1,nt,0%,31%,4%,nt,3%
NC(CC(=O)NC(c1ccccc1)(c1ccccc1)c1ccccc1)C(=O)O (stereo unspecified),-4%,-2%,16%,11%,5%,0%
CCSc1nc(-c2ccccc2OC)nc2c1Cc1c(CO)cnc(C)c1O2,-5%,nt,8.2µM*,9%,3%,8.2µM*
CCOc1ccc(C(=O)Nc2ccc(-c3nc4cc(CC)ccc4o3)cc2)cc1,2%,nt,3.7µM*,-2%,1%[12.3 µM],?
Cc1ccc(OCC(=O)Nc2ccncc2)c(C)c1,-13%,-8%,21µM*,-8%,nt,8.2µM*
CCCCn1c(=O)c(CCC(=O)OCC(=O)NCc2ccc(OC)c(OC)c2)nc2ccccc21,-10%,4%,-11%,13%,5%,-3%
COc1cccc(CNC(=O)Cn2c(=O)n3nc(-c4cccc(C)c4)nc3c3ccccc32)c1,3%,nt,16µM*,15%,-8%,15µM*
O=C(CCc1cn(Cc2ccccc2F)c2ccccc12)NCc1ccc(Cl)cc1,1%,nt,?,6%,3%,?
CCCc1c(Cc2cccc(F)c2)ncn1Cc1cccc(-c2ccccc2)c1,nt,-16%,3.3µM*,nt,nt,3.7µM*
CC(I)CCC(C)[n+]1cccc(I)c1 (stereo unspecified),nt,nt,15%,nt,nt,4%
Cc1ccccc1NC(=O)Nc1nc(C(N)Cc2ccccc2)cs1 (stereo unspecified),nt,-10%,23µM*,nt,nt,23µM*
Cc1ccc(Nc2nc(NCc3cccs3)nc3ccsc23)c(C)c1,nt,-3%,23µM*,nt,nt,9.2µM*
CC(=O)N1c2ccc(S(=O)(=O)N3CCCCCC3)cc2CC1C(=O)NCc1ccccc1F (stereo unspecified),19%,nt,-31%,3%,-1%,-18%
Cc1cccc(NC(=S)NN(Cc2ccccc2)c2ccccc2)c1C,1%,-5%,25µM*,2%,6%,16µM*
O=C(NC(=S)Nc1ccccc1O)c1cncc(Br)c1,nt,-13%,?,-3%,nt,23µM*
CCc1ccc(Nc2ncc3c(n2)CC(C)(C)CC3=O)cc1,-4%,-14%,-11%,8%,1%,-18%
CCCCc1ccc(S(=O)(=O)N/N=C(/C)c2ccncc2)cc1,-5%,?,16µM*,?,2%,?
CCn1c(=O)c2cc(C(=O)NCCCOC)sc2c2ccccc21,-5%,1%,18µM*,1%,6%,10µM*
O=C(CSc1nc(-c2cccs2)cc(C(F)(F)F)n1)Nc1cc(OCC(F)(F)F)cc([N+](=O)[O-])c1,-4%,-4%,?,18%,2%,18µM*
COc1ccccc1C(=O)N(Cc1sccc1C)C1CCS(=O)(=O)C1 (stereo unspecified),-2%,-2%,-11%,-5%,2%,3%
C[C@H](CO)N1C[C@H](C)[C@@H](CN(C)Cc2ccccc2C(=O)O)OCc2cnnn2CCCC1=O,nt,-26%,-13%,nt,nt,-1%
Cc1ccc(NC(=O)Cn2cnc3sc(C(=O)NCc4ccco4)c(C)c3c2=O)cc1Cl,0%,-9%,?,1%,0%,?
O=C(CSCc1nc2c(nnn2Cc2ccc(F)cc2)c(=O)[nH]1)Nc1cccc(C(F)(F)F)c1,-6%,-11%,-4%,2%,5%,-15%
COc1ccc(C2=NOC(C(=O)N3CCN(c4ccccc4OC)CC3)C2)cc1 (stereo unspecified),-6%,3%,16µM*,9%,2%,23µM*
NC(=O)CSc1nnc(-c2cccs2)n1Cc1ccco1,0%,-2%,12%,-13%,1%,5%
SMILES,KAT2A inh,PLK1 PBD inh,TDP1 cell CPT,VDR inh,TDP1 block,DT40 TDP1 no CPT
COc1ccc(C=O)cc1OS(=O)(=O)c1ccc(NC(C)=O)cc1,-1%,-9%,?,-7%,0%,3.7µM*
CC(C)Oc1ccc(CNC(=O)CCC(=O)N2CC(C)Sc3ccccc32)cc1 (stereo unspecified),-9%,?,16µM*,-20%,nt,?
CCOc1ccc(NC(=O)c2sc3nc4c(c(-c5ccccc5)c3c2N)C(=O)CC(C)(C)C4)cc1,-3%,nt,?,2%,nt,-19%
CN1CCN(c2ccc(CNS(=O)(=O)Cc3ccc(Cl)cc3)cc2)CC1,0%,-10%,?,-5%,3%,16µM*
COc1ccc(OCC(=O)N2CCN(S(=O)(=O)c3ccccc3[N+](=O)[O-])CC2)cc1,-13%,1%,-5%,-15%,5%,-10%
Cc1ccc(NC(=O)CCCN2C(=O)C(c3ccccc3)Oc3cccnc32)c(C)c1 (stereo unspecified),nt,3%,?,nt,nt,-26%
Cc1ccc(Cc2nnc(SCC(=O)Nc3ccccc3)[nH]c2=O)cc1,-16%,-2%,?,-4%,0%,-3%
CC(C)(C)OC(=O)NC(Cc1ccccc1)C(=O)O (stereo unspecified),-1%,0%,5%,-10%,0%,6%
Nc1ccc(/C=C/C(=O)c2ccco2)cc1,0%,24%,-19%,?,1%,?
CCOc1ccc(OCC)c(NC(=O)Cn2ncc3c4ccccc4n(Cc4ccccc4)c3c2=O)c1,-5%,nt,-9%,0%,0%,-22%
CN(C)c1ccc(/C=C/c2cc3ccccc3c[n+]2C)cc1,nt,nt,0.089µM*,nt,nt,0.1µM*
C=C[C@]1(C)C=C2CC[C@H]3[C@@](C)(CCC[C@@]3(C)C(=O)O)[C@@H]2CC1,-12%,30µM*,-24%,-8%,0%,-11%
